In PubChem BioAssay:
Active and inactive are the calls of the source. Unless noted, the rule behind the calls is not given here.

Assays:
[1] = tested on: Wnt5a (protein binding on small-molecule microarray); experiment: Wnt5a binders on small-molecule microarray, primary screen, biophysical, 635/667 nm fluorescence (AID 1142); details: 635 nm fluorescence, higher = more signal;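 note: fluorescence read at 667 nm with signal to noise per printed feature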
[2] = cell viability in Huh7 cells, primary screen, cytotoxicity control for HCV replication inhibitor project, CellTiter-Glo luminescence, basal, 48 h (AID 1143); details: Huh7 HCV replicon, higher = more signal, called active from +8 up or from −8 down;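 note: Huh7 hepatoma cells carrying a hepatitis C replication reporter with no stimulus; test concentration not given here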
[3] = P. aeruginosa biofilm formation inhibitors, primary screen, PAO1 strain, BacTiter-Glo luminescence, LB-PBS (AID 1144); details: 12 h, higher = more signal
[4] = CREB reporter modulators without forskolin, primary screen, cell-based, PC12, CRE-LacZ reporter, unstimulated (AID 1145); details: no forskolin, luminescence, 4.5 h, higher = more signal, called active from +8 up or from −8 down
[5] = CREB reporter modulators under forskolin, primary screen, cell-based, PC12, CRE-LacZ reporter, forskolin-stimulated (AID 1146); details: luminescence, 4.5 h, higher = more signal, called active from +8 up or from −8 down;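 note: PC12 cells with 6xCRE LacZ reporter stimulated by forskolin 10 µM; beta-galactosidase reporter signal reflecting CREB driven transcription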
[6] = biological target: Streptavidin (Streptomyces avidinii) (UniProt P22629); experiment: streptavidin binders on small-molecule microarray, primary screen, artefact control for SMM compound annotation, biophysical, 635/667 nm fluorescence (AID 1147); details: streptavidin binding, higher = more signal;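 note: signal reflects streptavidin binding to arrayed compounds as a control protein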
[7] = small-molecule binders of probe aInhba, primary screen, biochemical, small-molecule microarray, 635/667 nm fluorescence (AID 1148); details: higher = more signal;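 note: score merges 667nm spot fluorescence with signal-to-noise for antibody binding to printed compounds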
Torsin-1A (Homo sapiens) [8] = biological target: Torsin-1A (Homo sapiens) (UniProt O14656); experiment: torsin A binders from cell lysate, primary screen, small-molecule microarray, wild-type, 635/667 nm (AID 1149); details: COS7 hTOR1A-WT lysate, 635 nm fluorescence, higher = more signal
Torsin-1A (Homo sapiens) [9] = biological target: Torsin-1A (Homo sapiens) (UniProt O14656); experiment: small-molecule binders of mutant TOR1A in lysate, primary screen, cell lysate, small-molecule microarray, COS7 lysate, 635/667 nm fluorescence (AID 1150); details: COS7 hTOR1A mutant lysate, 635 nm fluorescence, higher = more signal;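 note: score pools 667 nm emission and signal to noise measuring lysate protein binding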
[10] = tested on: Sonic hedgehog protein (Shh); experiment: small-molecule binders of Shh protein, primary screen, biochemical, small-molecule microarray, 635/667 nm fluorescence (AID 1151); details: small-molecule microarray binding, 635 nm fluorescence; higher = more signal;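 note: Shh protein binding to compounds spotted on small-molecule microarray slides; score combines spot fluorescence intensity with signal-to-noise across triplicate slides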

Torsin-1A (Homo sapiens), sequence (O14656 whole entry, looked up): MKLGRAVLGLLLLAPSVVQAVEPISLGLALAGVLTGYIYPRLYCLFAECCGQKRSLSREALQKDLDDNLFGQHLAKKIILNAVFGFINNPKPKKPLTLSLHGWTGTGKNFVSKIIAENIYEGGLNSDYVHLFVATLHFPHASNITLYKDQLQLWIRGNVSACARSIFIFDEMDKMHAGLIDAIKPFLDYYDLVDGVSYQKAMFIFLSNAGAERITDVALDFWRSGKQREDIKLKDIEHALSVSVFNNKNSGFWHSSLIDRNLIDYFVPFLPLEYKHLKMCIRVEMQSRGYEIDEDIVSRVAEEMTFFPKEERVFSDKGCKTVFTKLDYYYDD
Streptavidin (Streptomyces avidinii), sequence (P22629 whole entry, looked up): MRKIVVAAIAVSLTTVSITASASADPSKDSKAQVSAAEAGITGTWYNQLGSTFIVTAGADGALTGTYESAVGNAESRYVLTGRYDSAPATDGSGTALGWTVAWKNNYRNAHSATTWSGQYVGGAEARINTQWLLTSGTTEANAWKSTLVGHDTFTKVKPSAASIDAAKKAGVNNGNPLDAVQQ

Row | Structure (SMILES) | composite z-score [1] | z-score [2] | z-score [3] | z-score [4] | z-score [5] | composite z-score [6] | composite z-score [7] | composite z-score (Torsin-1A (Homo sapiens) [8]) | composite z-score (Torsin-1A (Homo sapiens) [9]) | composite z-score [10]
1 | C=CC[C@@]1(C(=O)OC)N=C(c2ccc(OCCCO)cc2)O[C@@H]1c1ccccc1CN=[N+]=[N-] | 0.0122 | -4.22 (inactive) | -0.88 (inactive) | -1.03 (inactive) | -1.5 (inactive) | -0.233 | -0.212 | 0.0478 | -0.249 | 0.838
2 | C[n+]1ccc2ccc(O)cc2c1 | 0.247 | -0.289 (inactive) | 0.125 (inactive) | 0.389 (inactive) | -0.287 (inactive) | -0.426 | -0.0405 | 2.27 | 1.19 | 1.95
3 | COc1ccc([Si](C)(C)[C@H]2[C@H](CC(=O)N3CCC[C@H]3CO)O[C@@]3(C(=O)N(c4ccccc4)c4ccccc43)[C@@H]2C)cc1 | -0.154 | -3.6 (inactive) | 0.355 (inactive) | -0.636 (inactive) | -0.38 (inactive) | -0.124 | -0.154 | 0.656 | 0.0932 | 1.23
4 | O=C(NCC(F)(F)F)[C@@H]1c2ccccc2C(=O)N(Cc2ccccc2)[C@H]1c1ccc(CO)cc1 | -0.18 | -0.223 (inactive) | -0.0791 (inactive) | -0.269 (inactive) | -0.461 (inactive) | -0.27 | -0.214 | 0.111 | 0.0036 | -0.911
5 | COC(=O)[C@@]1(Cc2ccccc2)[C@H]2c3cc(C(=O)N(C)C)n(Cc4cc(F)c(F)c(F)c4)c3C[C@H]2CN1C(=O)c1ccccc1 | 0.312 | -3.19 (inactive) | 0.301 (inactive) | 0.0109 (inactive) | -0.214 (inactive) | 0.773 | 0.681 | 0.0663 | 0.12 | -0.578
6 | CN1C(=O)C2C=CC(C(O)C=Cc3ccc([N+](=O)[O-])cc3)N(N3CCCCC3)C2C1=O (stereo not given) | 1.32 | 0.795 (inactive) | 0.287 (inactive) | -0.519 (inactive) | 0.855 (inactive) | 2.09 | 1.22 | 0.704 | 0.451 | 0.909
7 | C=C(/C(=C/C[C@@H](OC(C)=O)c1ccc(CO)o1)c1cnc2ccccc2c1)C(C)C | 1.3 | -0.136 (inactive) | -0.171 (inactive) | 0.159 (inactive) | -0.731 (inactive) | 0.17 | -0.0448 | 2.14 | 0.619 | 2.04
8 | CN(C)CCCC[C@@H]1NC(=O)[C@H]2C[C@@H](C(=O)NCCCCCNC(=O)CS)[C@@H](c3ccc(O)cc3)N2C1=O | -0.22 | -0.0046 (inactive) | -0.315 (inactive) | 0.683 (inactive) | -0.0503 (inactive) | -0.175 | -0.208 | -0.217 | 0.239 | 0.0878
9 | Cc1ccc(N2C(=O)c3ccccc3[C@](C)(C(=O)NCCN3CCOCC3)[C@@H]2c2ccc(CO)cc2)nc1 | -0.538 | -0.28 (inactive) | -0.398 (inactive) | -0.258 (inactive) | -0.37 (inactive) | -0.932 | -0.211 | -2.51 | -1.62 | 0.465
10 | COCCCNC(=O)[C@@]1(Cc2ccccc2I)c2ccccc2C(=O)N(Cc2ccccc2)[C@H]1c1ccc(CO)cc1 | -0.433 | -2.44 (inactive) | 0.202 (inactive) | 0.145 (inactive) | -1.06 (inactive) | -1.38 | -0.176 | -0.79 | -0.332 | -0.892
11 | COCC1=C([C@H](O)CCc2ccccc2)[C@H](CO)[C@@H]2C(=O)N(Cc3ccccc3)C(=O)[C@@H]2C1 | 0.0713 | -0.979 (inactive) | -0.771 (inactive) | 0.586 (inactive) | -0.0417 (inactive) | -0.0218 | -0.0759 | -0.305 | 0.767 | 1.03
12 | Cc1ccc(S[C@]2(C(=O)NCCN3CCOCC3)CC(=O)N(C3CCCCC3)[C@@H]2c2ccc(CO)cc2)cc1 | -0.0482 | -0.0065 (inactive) | 0.314 (inactive) | 0.802 (inactive) | 0.893 (inactive) | 0.893 | 0.0422 | 0.18 | 0.783 | 0.318
13 | NC(=O)NCC#Cc1ccc2c(c1)[C@]1(C(=O)N2)[C@H](C(=O)NC[C@H](O)c2ccccc2)[C@H]2C(=O)O[C@H](c3ccccc3)[C@H](c3ccccc3)N2[C@@H]1c1ccccc1OCCO | -0.0335 | -4.25 (inactive) | -1.09 (inactive) | -0.0246 (inactive) | -0.304 (inactive) | -0.0692 | 0.0471 | -1.05 | 0.92 | 1.82
14 | C[C@]1(C(=O)NCC(F)(F)F)c2ccccc2C(=O)N(Cc2cc(F)cc(C(F)(F)F)c2)[C@H]1c1ccc(CO)cc1 | 0.0343 | -4.86 (inactive) | -0.704 (inactive) | 0.324 (inactive) | 0.486 (inactive) | -0.388 | -0.128 | 0.135 | 0.527 | 0.394
15 | O=C1c2ccccc2[C@@]2(Cc3ccccc3N(Cc3ccccc3)C2=O)[C@H](c2ccc(CO)cc2)N1Cc1ccccc1C(F)(F)F | -0.373 | 0.174 (inactive) | 1.18 (inactive) | -0.116 (inactive) | 0.172 (inactive) | -0.896 | -0.128 | -0.916 | -0.0921 | -1.45
16 | NC(=O)[C@@]1(CCS(=O)(=O)c2ccccc2)N=C(c2ccc(OCCCO)cc2)O[C@H]1c1ccccc1 | 0.211 | -5.04 (inactive) | 0.814 (inactive) | 0.0451 (inactive) | -1.38 (inactive) | 0.856 | 0.0872 | 0.699 | 0.799 | -1.2
17 | C=C(COC)/C(=C/C[C@H](OC(C)=O)c1ccccc1OCCO)c1cnc2ccccc2c1 | 0.704 | -0.0339 (inactive) | -0.543 (inactive) | 0.131 (inactive) | 0.128 (inactive) | 0.351 | 0.0183 | 0.0548 | 0.794 | 1.65
18 | COc1ccc(C(=O)Nc2cccc(CN3C(=O)[C@@]4(O[C@@H](CC(=O)N5Cc6ccccc6C[C@H]5CO)[C@H]([Si](C)(C)c5ccc(OC)cc5)[C@H]4C)c4ccccc43)c2)cc1 | 0.209 | -5.04 (inactive) | -0.473 (inactive) | 4.45 (inactive) | -0.534 (inactive) | 0.395 | -0.0095 | 0.726 | 0.488 | 2.06
19 | [N-]=[N+]=NCc1ccccc1[C@H]1OC(c2ccc(OCCCO)cc2)=N[C@@]1(Cc1ccccc1)C(=O)NCC(O)CO (stereo not given in full) | 0.11 | -2.11 (inactive) | -0.737 (inactive) | 0.96 (inactive) | 0.452 (inactive) | 0.496 | 0.296 | 0.379 | 0.894 | -0.76
20 | [N-]=[N+]=NCc1ccccc1C[C@]1(C(=O)NCC(O)CO)COC(c2ccc(OCCCO)cc2)=N1 (stereo not given in full) | 0.956 | -1.57 (inactive) | 0.305 (inactive) | 1.12 (inactive) | -1.08 (inactive) | 1.43 | 0.435 | 0.842 | 2.3 | -1.03
21 | Cc1ccc(C(C)CC(O)C2C=CC3C(=O)NC(=O)C3N2Nc2ccccn2)o1 (stereo not given) | -0.0405 | 1.2 (inactive) | -1.31 (inactive) | -0.712 (inactive) | -0.364 (inactive) | -0.585 | 0.0797 | 0.81 | 0.282 | 0.452
22 | CCCC[C@@H]1C[C@H]1[C@@H](NC(=O)c1ccco1)c1ccccc1 | -0.609 | -2.87 (inactive) | 0.0548 (inactive) | 0.783 (inactive) | -0.787 (inactive) | -1.27 | -0.258 | -3.91 | -1.3 | -1.88
23 | O=C(N1CCCCC1)[C@]1(CCS(=O)(=O)c2ccccc2)N=C(c2ccc(OCCCO)cc2)O[C@@H]1c1ccccc1 | 0.497 | -5.48 (inactive) | 0.13 (inactive) | 1.16 (inactive) | -0.526 (inactive) | 0.721 | 0.461 | 0.608 | 0.885 | 0.624
24 | COC(=O)[C@@]1(Cc2ccc(OC)cc2)[C@H]2c3cc(C(=O)N(C)C)n(CCSCCO)c3C[C@H]2CN1C(=O)c1ccccc1 | 0.706 | -2.19 (inactive) | 0.565 (inactive) | -0.954 (inactive) | 0.325 (inactive) | 0.872 | 0.351 | -0.101 | 0.199 | -0.824
25 | CC(C)C[C@@H]1NC(=O)[C@@H]2C[C@H](C(=O)NCCCCN(C)C)[C@H](c3ccc(O)cc3)N2C1=O | -0.341 | 0.446 (inactive) | -0.0311 (inactive) | -0.532 (inactive) | -0.0914 (inactive) | -0.466 | -0.0624 | 0.0266 | -0.271 | 0.273
26 | O=[N+]([O-])c1ccc(C[n+]2ccc(CCCO)cc2)o1 | 0.98 | -1.22 (inactive) | 0.0757 (inactive) | 0.0026 (inactive) | 0.619 (inactive) | 1.15 | 0.189 | 0.153 | 0.263 | 1.06
27 | C/C=C/[C@H](CCn1cc([C@H](O)c2ccccc2)nn1)[Si](C)(C)c1ccc(OC)cc1 | -0.582 | -1 (inactive) | 0.303 (inactive) | -0.272 (inactive) | 0.0712 (inactive) | -0.832 | -0.263 | 0.0596 | -0.57 | -0.478
